PubChem BioAssay (NCI)
About 83,000 compounds went through this panel and 20% of them were active in at least one assay; those are over-represented in the sample as a whole.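 Results are percent growth after 48 hours of single-concentration exposure. 100 means growth as in untreated cells, lower positive values show inhibition; negative values down to -100 show cell death.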 The source made the active and inactive calls. The calls were made as follows: active = growth percent below 10; inactive = the rest.

Experiments:
Experiment in all cases: NCI-60 one-dose screen, 48 h (100 = growth as untreated, 0 = no growth, -100 = all killed)
Conditions in all cases: 10 µM unless noted
[1] = system: SR leukemia
[2] = system: RPMI-8226 leukemia
[3] = system: OVCAR-8 ovarian
[4] = system: OVCAR-5 ovarian
[5] = system: SK-OV-3 ovarian
[6] = system: IGROV1 ovarian
[7] = system: OVCAR-3 ovarian
[8] = system: HS 578T breast
[9] = system: NCI/ADR-RES ovarian
[10] = system: BT-549 breast
[11] = system: MDA-MB-435 melanoma
[12] = system: SW-620 colon
[13] = system: MCF7 breast
[14] = system: HCT-116 colon
[15] = system: HCC-2998 colon
[16] = system: KM12 colon
[17] = system: OVCAR-4 ovarian
[18] = system: T-47D breast

Measured: growth

CCCCNCC(=O)Nc1ccc(C(=O)OCC)cc1
inactive: [1] 87% | [2] 94% | [3] 104% | [4] 109% | [5] 105% | [6] 105% | [7] 113% | [8] 108% | [9] 107% | [10] 92.5% | [11] 105% | [12] 105% | [13] 98.4% | [14] 86.4% | [15] 100% | [16] 103%

COc1ccc(C2CC(c3ccccc3)=NN2c2nc(C)c(C(C)=O)s2)cc1 (stereo not drawn)
inactive: [1] 97.7% | [2] 99% | [3] 101% | [4] 105% | [17] 97.1% | [6] 103% | [7] 98.5% | [8] 93.3% | [9] 102% | [18] 99.7% | [10] 110% | [11] 103% | [12] 96.1% | [13] 94.7% | [14] 97.3% | [15] 107% | [16] 102%

COc1ccc(NC(=O)c2cccc(-c3cc(=O)c4c(O)c(OC)c(OC)cc4o3)c2)cc1
inactive: [1] 80.8% | [2] 92.5% | [3] 80.6% | [4] 97.5% | [17] 97.5% | [6] 95.1% | [7] 50.6% | [8] 56.1% | [9] 85.3% | [10] 31% | [11] 105% | [12] 102% | [13] 93.3% | [14] 70.5% | [15] 101% | [16] 103%

COc1cc2c(=O)n(CCCn3ccnc3)c3c4cc5c(cc4ccc3c2cc1OC)OCO5
inactive: [1] 10.5% | [3] 15.1% | [4] 13.9% | [6] 19.5% | [8] 32.4% | [9] 10.5% | [10] 28.4% | [12] 11% | [15] 33.3%
active: [2] -31.9% | [5] -11.4% | [7] -8.36% | [18] -10.9% | [11] -25.3% | [13] 4.23% | [14] -62.1% | [16] 8.03%

C=CCOc1cccc(/C=C2\SC(=Nc3ccc(O)cc3)NC2=O)c1
active: [2] -14.4% | [7] 6.17% | [9] 7.2% | [10] -16.3% | [11] -45.2% | [13] 7.91% | [14] 5.94% | [16] 6.22%
inactive: [1] 17.1% | [3] 27.4% | [4] 27.9% | [17] 32% | [6] 20.3% | [8] 18% | [18] 60.9% | [12] 23.4% | [15] 10.6%

O=C1CC(c2ccc3c(c2)OCO3)Nc2cc3c(cc21)OCO3 (stereo not drawn)
inactive: [2] 16.5% | [3] 12.7% | [4] 44.7% | [17] 49.9% | [6] 50.4% | [8] 19.5% | [9] 13.5% | [18] 59.5% | [10] 32.7% | [12] 25.1% | [13] 13.9% | [15] 17.6% | [16] 15.2%
active: [1] 7.67% | [7] -5.26% | [11] -34.6%

Cc1cn(C2CCCCC2)c(=O)[nH]c1=O
inactive: [1] 111% | [2] 114% | [3] 106% | [4] 94.9% | [5] 112% | [6] 126% | [7] 110% | [8] 121% | [9] 109% | [18] 108% | [10] 102% | [11] 108% | [12] 109% | [13] 108% | [14] 107% | [15] 112% | [16] 117%

O=C(CCl)N1c2cccc3cccc(c23)N(C(=O)CCl)C1c1cn(-c2ccccc2)nc1-c1cccc([N+](=O)[O-])c1
active: [2] -6.92%
inactive: [1] 17.8% | [3] 79.3% | [4] 108% | [17] 96% | [6] 79.5% | [7] 61.6% | [8] 98.6% | [9] 94.6% | [18] 87.7% | [10] 98.5% | [11] 84.2% | [12] 35.4% | [13] 51.6% | [14] 37.3% | [15] 104% | [16] 101%

CN(C)c1ccc2cc(-c3ccc(Cl)c(Cl)c3)c(N)nc2c1
active: [1] -29%
inactive: [2] 13.3% | [3] 21% | [4] 55.4% | [5] 60.4% | [6] 42% | [7] 31% | [8] 62.4% | [9] 15.9% | [18] 18.6% | [10] 48.3% | [11] 22.4% | [12] 30.1% | [13] 24.3% | [14] 13.3% | [15] 44.7% | [16] 28.9%

O=C(/C=C/C12c3ccccc3C(c3ccccc31)C1C(=O)NC(=O)C12)c1ccccc1 (stereo not drawn)
inactive: [1] 20.9% | [3] 27.3% | [17] 39.4% | [6] 19.8% | [8] 14.4% | [18] 51.7% | [10] 23.6% | [11] 13.8% | [12] 19.1% | [14] 14.3% | [15] 10.4%
active: [2] 5.51% | [7] 2.7% | [9] 5.9% | [13] 9.25% | [16] 9.85%

COC(=O)[C@]12CC[C@@H](C)[C@H](C)[C@@H]1C1=CC[C@@H]3[C@@]4(C)C(C=O)=C[C@@](C)(CO)C4=CC[C@@]3(C)[C@]1(C)CC2
active: [14] 6.65%
inactive: [1] 15.5% | [2] 12.8% | [4] 62.9% | [17] 31.7% | [5] 76.3% | [6] 45.4% | [7] 24.3% | [8] 47.5% | [9] 31.9% | [18] 20.8% | [10] 27.7% | [11] 39.6% | [12] 27.9% | [13] 18.1% | [15] 16.1% | [16] 21.6%

COc1cc(C(=O)/C=C/c2c(-c3ccc(F)cc3)nc3ncccn23)cc(OC)c1OC
active: [1] 9.6%
inactive: [2] 11.3% | [3] 48.3% | [17] 46.5% | [5] 63.9% | [6] 47.8% | [7] 19.1% | [18] 59.8% | [10] 32.5% | [11] 11.9% | [12] 32.2% | [13] 10% | [14] 17.7% | [15] 44.1% | [16] 22.3%

COc1cc2oc(-c3cccc(C(=O)Nc4ccc(C)cc4)c3)cc(=O)c2c(OC)c1OC
inactive: [1] 12.7% | [3] 33.3% | [4] 48.2% | [6] 44.4% | [7] 42.3% | [8] 64.3% | [9] 37.5% | [10] 36.6% | [11] 27.9% | [12] 59.5% | [13] 24.5% | [14] 19.6% | [15] 49.9% | [16] 33%
active: [2] -7.08%

COc1ccc(-c2nc3ncccn3c2/C=C/C(=O)c2cc(OC)c(OC)c(OC)c2)cc1
active: [1] -2.39% | [2] -32.2% | [3] 9.62% | [17] 7.94% | [5] -13.5% | [7] -24.4% | [12] -1.58% | [13] 3.17% | [14] -84.8% | [15] -58.4% | [16] -56.9%
inactive: [6] 17.2% | [18] 17.8% | [10] 15.6% | [11] 15.2%
